Measured values from publication PMC5540273 (PLoS ONE, 2017).

Experiments:
Details in all cases: concentration: 1 μM, replicates: in singlicate; n = 1
ANKK1 = test system: ANKK1
ARK5 = test system: T1, ARK5
T1 construct: gene NUAK1

ASK1 = test system: T2, ASK1
T2 construct: gene MAP3K5

ASK2 = test system: T3, ASK2
T3 construct: gene MAP3K6

AURKA = test system: AURKA
AURKB = test system: AURKB
AURKC = test system: AURKC
AXL = test system: AXL
BIKE = test system: T4, BIKE
T4 construct: gene BMP2K

BLK = test system: BLK
BMPR1A = test system: BMPR1A
BMPR1B = test system: BMPR1B
BMPR2 = test system: BMPR2
BMX = test system: BMX
BRAF = test system: BRAF
BRK = test system: T5, BRK
T5 construct: gene PTK6

BRSK1 = test system: BRSK1
BRSK2 = test system: BRSK2
BTK = test system: BTK
BUB1 = test system: BUB1
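Further: KINOMEscan kinase panel screen.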

Row | Compound | %Inh (ANKK1) [%] | %Inh (ARK5) [%] | %Inh (ASK1) [%] | %Inh (ASK2) [%] | %Inh (AURKA) [%] | %Inh (AURKB) [%] | %Inh (AURKC) [%] | %Inh (AXL) [%] | %Inh (BIKE) [%] | %Inh (BLK) [%] | %Inh (BMPR1A) [%] | %Inh (BMPR1B) [%] | %Inh (BMPR2) [%] | %Inh (BMX) [%] | %Inh (BRAF) [%] | %Inh (BRK) [%] | %Inh (BRSK1) [%] | %Inh (BRSK2) [%] | %Inh (BTK) [%] | %Inh (BUB1) [%]
1 | Cn1cncc1-c1ccc2ncnc(Nc3ccc(OCc4ccccc4)cc3)c2c1 [GW320571] | 0 | 72 | 16 | 7 | 0 | 100 | 38 | 10 | 23 | 13 | 17 | 0 | 0 | 28 | 3 | 15 | 0 | 0 | 0 | 26
2 | O=C(O)COc1ncnc2cc(-c3ccc4[nH]ncc4c3)sc12 | 12 | 0 | 0 | 0 | 45 | 28 | 0 | 21 | 0 | 1 | 19 | 18 | 63 | 0 | 19 | 100 | 5 | 1 | 0 | 25
3 | COC(=O)c1c(-c2ccccc2)c2cc(C(=O)O)ccc2c(=O)n1Cc1ccccc1 | 0 | 5 | 0 | 0 | 0 | 11 | 0 | 0 | 0 | 0 | 0 | 3 | 0 | 17 | 90 | 0 | 0 | 0 | 0 | 0
4 | Cc1ccc(NC(=O)Nc2cccc(Cl)c2)cc1-c1ccc(C(=O)Nc2ccncc2)cc1 [GSK1398468] | 17 | 6 | 2 | 0 | 15 | 14 | 44 | 0 | 29 | 0 | 0 | 0 | 0 | 0 | 67 | 13 | 100 | 9 | 0 | 53
5 | Fc1cc(Cl)ccc1Nc1ccnc2cc(I)ccc12 [GW551191] | 5 | 3 | 0 | 0 | 0 | 28 | 41 | 0 | 16 | 38 | 0 | 0 | 8 | 0 | 12 | 19 | 2 | 0 | 0 | 54
6 | Cl.O=C(Nc1cccc(-c2nn3ncccc3c2-c2ccnc(Nc3cccnc3)n2)c1)c1c(F)cccc1F [GSK312879] | 16 | 0 | 0 | 13 | 0 | 24 | 19 | 11 | 31 | 2 | 0 | 0 | 0 | 24 | 91.6 | 21 | 8 | 0 | 0 | 7
7 | CCn1c(-c2cccnc2O)nc2cnccc21 [SB-736715] | 0 | 0 | 0 | 0 | 8 | 0 | 0 | 38 | 0 | 0 | 0 | 0 | 0 | 0 | 0 | 0 | 0 | 0 | 0 | 6
8 | CC1=C(C(=O)Nc2cc3cn[nH]c3cc2F)C(c2ccc(C(F)(F)F)cc2)CC(=O)N1 (stereo not drawn) [GSK429286] | 0 | 7 | 0 | 24 | 23 | 1 | 46 | 0 | 19 | 42 | 0 | 0 | 6 | 4 | 7 | 20 | 5 | 0 | 0 | 18
9 | COc1ccc2nc(-c3cccc(C)n3)nc(Nc3ccncc3)c2c1 [GSK204919] | 0 | 6 | 8 | 0 | 0 | 3 | 6 | 2 | 3 | 31 | 0 | 0 | 0 | 27 | 0 | 8 | 4 | 0 | 0 | 38
